# Calls of active or inactive are those of the source. The calls were made as follows: active = hit-call score of the fitted dose curve at least 0.9, where 1 is the maximum; inactive = score below 0.9.
# Read-out: CD40, CD40 (gene 958)
# Test: BSK_LPS_CD40: BioMAP Diversity Plus: LPS Assay for CD40 Biomarker Activity (AID 2283076)
# Details: primary human HUVEC with PBMC; actives raise or lower the signal
# How it was run: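 In the LPS system of human endothelial cells with peripheral blood mononuclear cells, CD40 levels were read by ELISA 24 h post-treatment. Signal changes in either direction were fitted against the DMSO baseline, with parallel SRB protein staining.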
# Sequence of E-selectin (Homo sapiens) (P16581 whole entry, looked up): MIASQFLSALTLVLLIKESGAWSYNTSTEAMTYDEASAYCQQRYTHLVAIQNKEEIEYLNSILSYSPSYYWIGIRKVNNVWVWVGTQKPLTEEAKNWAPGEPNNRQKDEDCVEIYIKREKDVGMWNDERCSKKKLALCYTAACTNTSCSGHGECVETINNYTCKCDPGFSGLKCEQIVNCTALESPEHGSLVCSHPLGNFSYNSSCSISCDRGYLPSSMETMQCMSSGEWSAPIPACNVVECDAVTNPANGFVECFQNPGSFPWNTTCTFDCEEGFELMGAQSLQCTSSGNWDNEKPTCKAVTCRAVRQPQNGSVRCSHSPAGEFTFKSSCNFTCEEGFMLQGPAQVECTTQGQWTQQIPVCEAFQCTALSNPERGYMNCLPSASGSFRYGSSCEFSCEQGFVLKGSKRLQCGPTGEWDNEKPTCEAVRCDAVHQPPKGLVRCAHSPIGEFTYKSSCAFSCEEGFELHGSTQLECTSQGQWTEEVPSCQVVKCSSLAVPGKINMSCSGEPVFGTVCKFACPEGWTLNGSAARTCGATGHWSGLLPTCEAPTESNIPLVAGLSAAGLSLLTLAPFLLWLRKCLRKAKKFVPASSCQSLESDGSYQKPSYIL
Structure (SMILES),outcome,AC50
Clc1ccccc1Cl,inactive,
O=Cc1ccco1,inactive,
Oc1ccc2ccc3cccc4ccc1c2c34,,20 µM (active)
Nc1ccc([N+](=O)[O-])cc1,inactive,
CC(C)(O)c1cnn2c(-c3ccc(F)c(-c4c(F)cccc4C#N)c3)cnc2n1,inactive,
N#CC(Br)(Br)C(N)=O,inactive,
CCCCOC(=O)c1ccccc1C(=O)OCc1ccccc1,inactive,
COP(=S)(OC)SCN1C(=O)c2ccccc2C1=O,inactive,
C1=Cc2cccc3cccc1c23,inactive,
C[C@]12C=CC3=C4CCC(=O)C=C4CC[C@H]3[C@@H]1CC[C@@H]2O,,20 µM (active)
CC(C)N(Cc1ccccc1)C(=O)C(C)(C)C,inactive,
O=[N+]([O-])C(Br)(CO)CO,,29 µM (active)
O=C(Oc1ccc(Br)cc1)N1CCN2CCC1CC2,inactive,
CC(C)COC(=O)c1ccccc1C(=O)OCC(C)C,inactive,
Cc1ccc(N)c(N)c1,inactive,
OCCCBr,inactive,
CCN(CC)N=O,inactive,
C[N+](C)(C)CC1CO1 (centres undefined),inactive,
Cc1cccc(N)c1N,,7.51 µM (active)
COC(=O)c1ccccc1N,inactive,
ClC1=C(Cl)C2(Cl)C3C(Cl)C=CC3C1(Cl)C2(Cl)Cl (centres undefined),,30.9 µM (active)
Clc1ccc(Cl)c(Cl)c1,inactive,
ClCCOCCCl,inactive,
c1ccc2c(c1)oc1ccccc12,inactive,
Nc1ccc(Cc2ccc(N)cc2)cc1,inactive,
CN(C)C(=O)Nc1ccc(Cl)cc1,inactive,
ClC1=C(Cl)[C@]2(Cl)[C@H]3[C@H]([C@@H]4C=C[C@H]3C4)[C@@]1(Cl)C2(Cl)Cl,,32.1 µM (active)
O=C(O)C1C2CCC(O2)C1C(=O)O (centres undefined),inactive,

# Read-out: E-selectin (Homo sapiens) (UniProt P16581)
# Test: BSK_LPS_Eselectin: BioMAP Diversity Plus: LPS Assay for Eselectin Biomarker Activity (AID 2283077)
# Details: primary human HUVEC with PBMC; actives raise or lower the signal
# How it was run: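 E-selectin ELISA on LPS-stimulated endothelial cell/PBMC co-cultures, read 24 h post-treatment; gains and losses fitted against DMSO. Parallel SRB staining (0.1% SRB after 10% TCA fixation, 560 nm) flags overt cytotoxicity.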
Structure (SMILES),outcome,AC50
Clc1ccccc1Cl,inactive,
O=Cc1ccco1,inactive,
Oc1ccc2ccc3cccc4ccc1c2c34,,31.4 µM (active)
Nc1ccc([N+](=O)[O-])cc1,inactive,
CC(C)(O)c1cnn2c(-c3ccc(F)c(-c4c(F)cccc4C#N)c3)cnc2n1,inactive,
N#CC(Br)(Br)C(N)=O,inactive,
CCCCOC(=O)c1ccccc1C(=O)OCc1ccccc1,inactive,
COP(=S)(OC)SCN1C(=O)c2ccccc2C1=O,inactive,
C1=Cc2cccc3cccc1c23,inactive,
C[C@]12C=CC3=C4CCC(=O)C=C4CC[C@H]3[C@@H]1CC[C@@H]2O,,4.37 µM (active)
CC(C)N(Cc1ccccc1)C(=O)C(C)(C)C,inactive,
O=[N+]([O-])C(Br)(CO)CO,,32.8 µM (active)
O=C(Oc1ccc(Br)cc1)N1CCN2CCC1CC2,inactive,
CC(C)COC(=O)c1ccccc1C(=O)OCC(C)C,inactive,
Cc1ccc(N)c(N)c1,inactive,
OCCCBr,inactive,
CCN(CC)N=O,inactive,
C[N+](C)(C)CC1CO1 (centres undefined),inactive,
Cc1cccc(N)c1N,inactive,
COC(=O)c1ccccc1N,inactive,
ClC1=C(Cl)C2(Cl)C3C(Cl)C=CC3C1(Cl)C2(Cl)Cl (centres undefined),,30.6 µM (active)
Clc1ccc(Cl)c(Cl)c1,inactive,
ClCCOCCCl,inactive,
c1ccc2c(c1)oc1ccccc12,inactive,
Nc1ccc(Cc2ccc(N)cc2)cc1,inactive,
CN(C)C(=O)Nc1ccc(Cl)cc1,inactive,
ClC1=C(Cl)[C@]2(Cl)[C@H]3[C@H]([C@@H]4C=C[C@H]3C4)[C@@]1(Cl)C2(Cl)Cl,,33.5 µM (active)
O=C(O)C1C2CCC(O2)C1C(=O)O (centres undefined),inactive,

# Read-out: Interleukin-8 (IL8), CXCL8 (gene 3576)
# Test: BSK_LPS_IL8: BioMAP Diversity Plus: LPS Assay for Interleukin-8 (IL8) Biomarker Activity (AID 2283078)
# Details: primary human HUVEC with PBMC; actives raise or lower the signal
# How it was run: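 ELISA read-out of IL-8 after 24 h chemical treatment of LPS-activated endothelial/PBMC human primary co-cultures. Changes either up or down relative to DMSO; overt cytotoxicity checked by sulforhodamine B staining in parallel wells.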
Structure (SMILES),outcome,AC50
Clc1ccccc1Cl,inactive,
O=Cc1ccco1,inactive,
Oc1ccc2ccc3cccc4ccc1c2c34,,30.5 µM (active)
Nc1ccc([N+](=O)[O-])cc1,inactive,
CC(C)(O)c1cnn2c(-c3ccc(F)c(-c4c(F)cccc4C#N)c3)cnc2n1,,3.82 µM (active)
N#CC(Br)(Br)C(N)=O,inactive,
CCCCOC(=O)c1ccccc1C(=O)OCc1ccccc1,inactive,
COP(=S)(OC)SCN1C(=O)c2ccccc2C1=O,inactive,
C1=Cc2cccc3cccc1c23,inactive,
C[C@]12C=CC3=C4CCC(=O)C=C4CC[C@H]3[C@@H]1CC[C@@H]2O,inactive,
CC(C)N(Cc1ccccc1)C(=O)C(C)(C)C,inactive,
O=[N+]([O-])C(Br)(CO)CO,,34.2 µM (active)
O=C(Oc1ccc(Br)cc1)N1CCN2CCC1CC2,inactive,
CC(C)COC(=O)c1ccccc1C(=O)OCC(C)C,inactive,
Cc1ccc(N)c(N)c1,inactive,
OCCCBr,inactive,
CCN(CC)N=O,inactive,
C[N+](C)(C)CC1CO1 (centres undefined),inactive,
Cc1cccc(N)c1N,,20 µM (active)
COC(=O)c1ccccc1N,inactive,
ClC1=C(Cl)C2(Cl)C3C(Cl)C=CC3C1(Cl)C2(Cl)Cl (centres undefined),,31.6 µM (active)
Clc1ccc(Cl)c(Cl)c1,inactive,
ClCCOCCCl,inactive,
c1ccc2c(c1)oc1ccccc12,inactive,
Nc1ccc(Cc2ccc(N)cc2)cc1,inactive,
CN(C)C(=O)Nc1ccc(Cl)cc1,inactive,
ClC1=C(Cl)[C@]2(Cl)[C@H]3[C@H]([C@@H]4C=C[C@H]3C4)[C@@]1(Cl)C2(Cl)Cl,,33.8 µM (active)
O=C(O)C1C2CCC(O2)C1C(=O)O (centres undefined),inactive,
